# Bioassay records as filed in PubChem.
# The list is not random: actives were taken first. Their share in the collection is about 14%.
# USP8 inh – inhibitors of human USP8 deubiquitinase | purified USP8, Ub-rhodamine cleavage fluorescence, 30 min | actives 4.2% (n = 47,000) | P40818 | inhibition, % at 20 µM | AID 1645853
# USP17 block – inhibitors of human USP17 deubiquitinase | purified USP17, Ub-rhodamine cleavage fluorescence, 3 h | actives 6.5% (n = 47,000) | A8MUK1 | inhibition, % at 50 µM
# USP30 inh – blocks human USP30 ubiquitin-rhodamine cleavage. Q70CQ3. purified USP30, Ub-rhodamine cleavage fluorescence. inhibition, % at 25 µM. actives 5.3% (n = 47,000). AID 1645860
# USP10 block – inhibitors of human USP10 deubiquitinase | purified USP10, Ub-rhodamine fluorescence, 60 min | inhibition, % at 20 µM | actives 1.1% (n = 47,000) | Q14694
# Target sequence (Q14694 whole entry, looked up): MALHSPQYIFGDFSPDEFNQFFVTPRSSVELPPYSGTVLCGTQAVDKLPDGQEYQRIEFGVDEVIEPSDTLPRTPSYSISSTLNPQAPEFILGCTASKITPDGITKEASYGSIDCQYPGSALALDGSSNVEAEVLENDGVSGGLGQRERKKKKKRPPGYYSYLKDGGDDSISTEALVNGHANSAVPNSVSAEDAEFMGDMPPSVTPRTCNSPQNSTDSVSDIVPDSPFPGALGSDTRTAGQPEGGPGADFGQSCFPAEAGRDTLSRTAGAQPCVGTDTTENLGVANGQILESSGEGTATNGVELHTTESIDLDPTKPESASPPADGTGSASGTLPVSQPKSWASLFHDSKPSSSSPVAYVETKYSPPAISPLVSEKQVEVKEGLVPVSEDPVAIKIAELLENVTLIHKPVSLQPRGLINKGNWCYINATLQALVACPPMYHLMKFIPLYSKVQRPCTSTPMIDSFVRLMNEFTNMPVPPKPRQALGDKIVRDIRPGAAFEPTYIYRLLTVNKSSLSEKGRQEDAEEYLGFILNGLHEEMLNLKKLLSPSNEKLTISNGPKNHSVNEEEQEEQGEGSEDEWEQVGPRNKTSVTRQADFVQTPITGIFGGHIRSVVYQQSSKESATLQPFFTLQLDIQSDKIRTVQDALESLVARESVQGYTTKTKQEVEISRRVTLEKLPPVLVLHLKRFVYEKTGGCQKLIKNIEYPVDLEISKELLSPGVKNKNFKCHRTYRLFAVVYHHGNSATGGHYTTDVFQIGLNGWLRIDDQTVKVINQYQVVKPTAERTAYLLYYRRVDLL
# USP28 block – human USP28 deubiquitinase inhibition; purified USP28, Ub-rhodamine cleavage fluorescence, 30 min; AID 1645857; Q96RU2; actives 3% (n = 47,000); inhibition, % at 25 µM
# * hit, by the source's call; · = no result shown. Rule as the data show it: active = inhibition above about 30%; inactive = the rest.
SMILES,USP8 inh,USP17 block,USP30 inh,USP10 block,USP28 block
CC(CC(=O)Nc1ccc(F)cc1)CC(=O)Nc1ccc(C(C)C)cc1 (centres undefined),-0.1,0.0,9.5,6.6,-0.4
NCC1CCC(C(=O)O)CC1 (centres undefined),0.1,10.2,·,1.5,·
O=C(COc1ccc(C2CCCCC2)cc1)Nc1ccc2oc(-c3cccnc3)nc2c1,-13.1,0.1,26.5,3.4,-9.3
O=C(c1cnccn1)N1CC[C@@H]2NS(=O)(=O)c3ccccc3O[C@H]2CC1,-1.7,3.7,18.0,1.8,2.5
C#CCNC(=O)CC[C@H]1CNC(=O)[C@@H]2[C@@H](CCN2C2CCCCC2)N1C,42.3*,-42.1,32.0*,2.6,29.9
O=C(NCc1ccc2c(c1)OCO2)c1cn2cc(Cl)ccc2n1,7.3,47.5*,28.7,1.2,-18.5
O=C(O)c1nccnc1C(=O)N1CCc2ccccc2C1,91.1*,77.7*,7.7,15.7,46.5*
O=S(=O)(c1ccc(Cl)cc1)N1CCCC1c1ccco1 (centres undefined),-1.8,5.2,-6.1,0.1,-12.9
N#Cc1cccc(CN2CC[C@H](c3nnc(-c4cccnc4)o3)C2)c1,53.7*,0.9,6.3,1.9,13.3
COc1ccccc1-c1noc2ncnc(NCc3ccco3)c12,-2.1,-1.2,-23.2,-0.9,-0.1
Cc1ccccc1-c1nc(-c2cccc(C(=O)N3CCCC3)c2)no1,9.1,13.9,35.7*,2.3,6.8
COc1ccccc1OCCCn1c(CN(C)C(=O)c2ccco2)nc2ccccc21,-7.4,-10.0,-0.7,0.6,1.0
Cc1ccc(Cn2nnc3c(=O)[nH]c(C4CCN(C(=O)Cc5ccccc5)CC4)nc32)cc1,-4.2,3.4,4.3,12.1,7.1
CCC(C)[C@H](NC(=O)[C@H](Cc1ccccc1)n1c(=O)[nH]c2ccccc2c1=O)C(=O)N1CCC(C(=O)O)CC1 (some centres undefined),-18.5,7.5,14.8,-4.8,7.9
COc1ccc(NC(=O)c2c(NC(=O)Cc3ccccc3)sc3c2CCC(C)C3)cc1 (centres undefined),-17.1,-4.2,-33.5,-0.6,1.9
CC(C)(C)C(=O)N1CCCC(c2cncc(N3CC4(CCCCC4)OC3=O)n2)C1 (centres undefined),-9.0,18.2,44.6*,2.4,24.7
Cc1onc(-c2ccccc2Cl)c1C(=O)N1CCCC1c1cccs1 (centres undefined),-6.5,-24.9,-94.3,-1.2,-30.8
O=C(CCCn1c(=O)c2ccccc2n(Cc2ccccc2)c1=O)NCc1ccco1,15.1,17.2,9.5,6.8,3.9
CCN(CC)C(=O)[C@@]1(c2ccccc2)C[C@H]1COc1ccc(C)cc1,20.2,30.3*,28.9,4.6,24.8
CC(=O)N1CCc2cc(S(=O)(=O)NCCC(=O)Nc3cccc(C)c3C)ccc21,24.6,33.7*,63.7*,3.1,11.9
O=C(CNC(=O)c1cccc(F)c1)Nc1nc2ccccc2[nH]1,3.0,63.6*,38.8*,2.4,21.7
O=C(Nc1ccccc1)c1cn[nH]c1S(=O)(=O)Nc1ccc(Cl)cc1,16.7,13.8,8.7,13.6,2.6
COc1ccc(NC(=O)CC(C)CC(=O)Nc2ccc(C(C)C)cc2)c(OC)c1 (centres undefined),7.9,45.8*,20.3,-1.2,1.6
Cc1cc(Br)c(C(C)C)c(Br)c1OC(=O)c1ccco1,7.3,3.9,-10.7,2.9,47.8*
O=C(NCc1ccc(F)cc1)Nc1cccc2ccccc12,70.8*,40.3*,39.6*,1.7,17.1
SMILES,USP8 inh,USP17 block,USP30 inh,USP10 block,USP28 block
Cc1cccc(Nc2nc(Nc3ccc(F)cc3)nc(N3CCOCC3)n2)c1,-0.2,20.8,9.3,2.2,0.3
Cc1cc(C(=O)COc2ncnc3sccc23)c(C)n1CC1COc2ccccc2O1 (centres undefined),5.6,·,-120.2,-9.5,-28.8
COc1ccc(N2CCN(CCCNC(=O)c3ccc4c(=O)n(CCc5ccccc5)c(=O)[nH]c4c3)CC2)cc1,16.1,24.5,20.4,10.3,9.0
OCCCc1nc2ccccc2n1C1CCCCC1,-1.0,-10.1,-28.9,-3.9,-15.8
O=C1N(Cc2ccccn2)C(=O)C2(Cc3ccccc3)CCN(Cc3ccccn3)CCN12 (centres undefined),9.8,5.4,9.3,-1.2,1.7
Cc1cc(N2CCCCC2)nc2ccc(NC(=O)c3ccncc3)cc12,-9.2,-7.2,-33.1,-2.7,37.5*
COc1cccc(C(=O)N2CCN(c3nc4ccccc4n(C)c3=O)CC2)c1,-6.7,-8.8,3.3,1.8,-6.0
Cc1csc(-c2cc(S(=O)(=O)NC3CC3)c(C)n2C)n1,-10.5,2.9,15.9,0.6,10.6
Cc1cc(C)cc(-n2ccnc(SCC(=O)Nc3cccc(Cl)c3)c2=O)c1,-4.3,34.2*,54.5*,7.2,20.4
O=C(NCc1ccccc1F)c1cc2ccccc2oc1=O,2.6,21.1,-4.2,-0.8,-1.5
O=C(CSc1ncnc2c1oc1ccccc12)Nc1ccccc1F,5.7,42.7*,·,0.6,·
CN1[C@@H](CCC(=O)N2CCOCC2)CNC(=O)[C@@H]2[C@H]1CCN2Cc1ccc(F)cc1,43.0*,-72.2,1.4,-0.4,17.6
N=c1sccn1CC(=O)Nc1ccc(Oc2ccccc2)cc1,-2.6,0.5,9.9,-7.1,37.1*
COc1ccc(C2C3=C(CC(C)(C)CC3=O)Nc3ccccc3N2C(=O)c2ccccc2)cc1 (centres undefined),-1.0,35.3*,-5.1,-5.8,-6.9
Cn1nc(-c2ccccc2F)c2cc(C(=O)NCCc3ccc(S(N)(=O)=O)cc3)sc21,33.5*,10.0,31.9*,7.1,21.8
CN(C)S(=O)(=O)c1ccc(N/C=C/c2ncc(C(F)(F)F)cc2Cl)cc1,27.0,-7.9,-71.0,-3.0,-13.4
Nc1c(-c2nc(-c3ccc4c(c3)OCO4)cs2)nnn1-c1ccccc1,33.6*,64.9*,15.3,-1.1,7.3
Cn1c(=O)c2c(nc3n(CCO)c(-c4ccc(Cl)cc4)cn23)n(C)c1=O,-10.9,5.5,36.1*,-0.1,9.6
O=C(NCCc1ccccc1)c1nnn(Cc2cccc(Cl)c2)c1-n1cccc1,8.0,15.3,-40.7,0.0,78.4*
O=C(COc1ccc(Cl)cc1)NCC(c1ccco1)N1CCCC1 (centres undefined),4.5,-12.2,-28.7,-3.3,-14.7
O=C(c1ccco1)N1CCN=C1SCc1ccc([N+](=O)[O-])cc1,-51.1,42.7*,52.8*,1.2,60.9*
O=C(Nc1ccccc1Cl)c1ccc(N2CCOCC2)nn1,0.8,6.2,·,-3.1,·
O=C(CCCc1c[nH]c2ccccc12)N1CCN(S(=O)(=O)c2ccc(F)cc2)CC1,5.1,11.4,40.6*,3.6,13.7
CC(Sc1nc2ncc(Cl)cc2[nH]1)C(=O)Nc1ccc2c(c1)OCO2 (centres undefined),37.5*,25.3,-13.0,-7.1,18.9
Cc1ccc(NC(=O)Cn2c(=O)n(CC(=O)NCc3ccco3)c(=O)c3ccccc32)cc1C,22.3,63.1*,45.1*,21.1,43.9*
Cc1ccc(C)c(Cn2nnc3c(=O)[nH]c(C4CCN(C(=O)C5CCCC5)CC4)nc32)c1,9.5,1.7,14.8,10.8,10.6
COc1ccccc1CNC(=O)[C@@H]1Cc2c([nH]c3ccccc23)C2c3ccccc3C(=O)N21 (some centres undefined),-8.6,-21.5,-107.3,-1.6,-21.7
